Marburg entry = Marburg virus entry inhibition; Potency, µM (titrated, usually from 49.2 µM), for the others: top-dose activity change, negative = inhibition, usual class: inhibitors; Marburg virus pseudotype entry/binding inhibition, cell-based; 18,000 tested, 6.5% active
Lassa entry = inhibitors of Lassa virus binding or entry into cells | Potency, µM (doses to about 49.2 µM), for inactives: at the top dose activity change, negative = inhibition, usual class: inhibitors | Lassa virus pseudotyped entry inhibition, cell-based qHTS | AID 720533 | 18,000 tested, 4.1% active
Starred values were filed as active, the others as inactive; u = inconclusive; ! = repeats disagree; [ ] = another dose, or the depositor's remark. This is a sample that favours compounds with a hit; in the whole collection about 8% have one here. Calls come from the whole dose curve; tested in HEK293 cells. % is set by controls: 0 for no effect and ±100 for the full control effect; potency is the fitted concentration of half-maximal effect.

SMILES	Marburg entry	Lassa entry
CC(C)C[C@@H]1COc2cccc(F)c2S(=O)(=O)N1	15%	2%
C[C@H](O)CON1C(=O)c2ccccc2C1=O	5%	-1%
COCC1CN(CCc2ccc(F)cc2)[S+](=O)([O-])c2c(OCCN3C(=O)[C@H]4[C@H](C3=O)[C@H]3C=C[C@@H]4C3)cccc2O1 (some centres not stated)	-18%	-10%
CC1=C(C(=O)Nc2ccc3[nH]ncc3c2)C(c2ccc(F)cc2)NC(=O)N1 (configuration not stated)	8%	u
CCN1C(=NCc2cccc(C(F)(F)F)c2)NC(c2cccs2)C(C(=O)OC)=C1C (configuration not stated)	u	-7%[8.59 µM]
CC(=O)N[C@@H](CSC/C=C(\C)CCC=C(C)C)C(=O)O	17%	4%
C[C@@H]1O[C@@H](O[C@H]2C[C@@H](O)[C@]3(CO)[C@H]4[C@H](O)C[C@]5(C)[C@@H](C6=CC(=O)OC6)CC[C@]5(O)[C@@H]4CC[C@]3(O)C2)[C@H](O)[C@H](O)[C@H]1O	u	0.032µM*
CCO[C@H](c1cc(OC)cc([N+](=O)[O-])c1OC)[C@H](C)[C@@H](OC)[C@H](C)C=CCC(=O)OC	1%[8.59 µM]	-6%[8.59 µM]
O=S1(=O)CCSCCN1Cc1cc(F)ccc1Br	23%	55%
COc1cccc(CS(=O)(=O)c2ccccc2)c1	10%	2%
C[C@H]1O[C@@H](O[C@H]2[C@@H](O)C[C@H](O[C@H]3[C@@H](O)C[C@H](O[C@H]4CC[C@]5(C)C6CC[C@]7(C)[C@@H](C8=CC(=O)OC8)CC[C@]7(O)C6CC[C@@H]5C4)O[C@@H]3C)O[C@@H]2C)C[C@H](O)[C@@H]1O (some centres not stated)	u	0.0025µM*
Cc1ccc(-c2c(C)cc3oc(=O)cc(-c4ccccc4)c3c2C)cc1	-17%	u
C#C[C@]1(O)CC[C@H]2[C@@H]3CCC4=CCCC[C@@H]4[C@H]3C(=C)C[C@@]21CC	-12%	-26%
CC(C)[C@@H](CO[Si](C)(C)C(C)(C)C)N1CC=CS1(=O)=O	13%	-27%
COC(=O)[C@H](NC(=O)c1cc(-c2ccccc2)nc2ccccc12)c1ccccc1	12%	u
CC(C)n1nc(-c2cc3cc(O)ccc3[nH]2)c2c(N)ncnc21	3.5µM*	4µM*
COC(=O)[C@@H]1C[C@@H](NC(=O)c2cccc3c(C)c(C)[nH]c23)CN1Cc1cccc2ccccc12	1.8µM*	3.5µM*
O=C(C=Cc1ccc2c(c1)OCO2)c1ccc(F)cc1	-9%[8.59 µM]	3%[8.59 µM]
CC(=O)Nc1ccc(-c2c(C)cc3oc(=O)cc(-c4ccccc4)c3c2C)cc1	-22%	7.9µM*
CCCOC(=O)c1ccc(O)cc1	15%[107 µM]	-16%[107 µM]
Cc1nnc2n1-c1sc(CCc3ccc(CC(C)C)cc3)cc1C(c1ccccc1Cl)=NC2C (configuration not stated)	14µM*	7.9µM*
Cc1ccc(CNc2nc(CN3CCCCC3c3cccnc3)nc3ccccc23)o1 (configuration not stated)	-7%	6%
C[C@@H]1CN(CCCn2c3ccccc3c3ccccc32)C[C@H](C)N1	7.9µM*	18µM*
CCCCC#C[C@@H]1C=C[C@H](Oc2ccc(C(=O)OC)cc2)[C@@H](COC(=O)OCC)O1	16%[8.59 µM]	6%[8.59 µM]
CCCCC[C@H](O)CC(=O)CCc1ccc(O)c(OC)c1	1%	-9%
SMILES	Marburg entry	Lassa entry
OCCNCCCOc1cccc(Cl)c1Cl	6.3µM*	u
CCCCCC(=O)N1C[C@@H](n2cc(COC(=O)c3ccccc3)nn2)[C@H](O)C[C@H]1c1ccc(Cl)cc1	u	13%
CC(C)[C@H](NC(=O)OCc1ccccc1)C(=O)N[C@H](C=O)Cc1ccccc1	u	-5%
OC[C@H]1O[C@@H](n2cnc3cncnc32)[C@H](O)[C@@H]1O	3.2µM*	7.9µM*
CO[C@@H]1[C@@H](O[C@@H]2O[C@H](C)[C@@H](O[C@H]3C[C@@](C)(O)[C@@H](OC(=O)CC(C)C)[C@H](C)O3)[C@H](N(C)C)[C@H]2O)[C@@H](CC=O)C[C@@H](C)C(=O)/C=C/C2OC2C[C@@H](C)OC(=O)C[C@H]1OC(C)=O (some centres not stated)	13µM*	u
COc1cc(NS(C)(=O)=O)ccc1Cc1c2ccccc2nc2ccccc12	2µM*	u
COc1ccccc1CNc1ncncc1-c1ccccc1CN(C)C	u	-22%
CCCCNCC(O)c1ccc(O)cc1 (configuration not stated)	6%	-2%
CC(C)[C@@H](OCc1ccccc1)[C@H](C)CON=C1[C@H]2CCn3c(=O)n(-c4ccccc4)c(=O)n3[C@@H]2[C@H](O)[C@@H]2O[C@H]12	25%[8.59 µM]	10%[8.59 µM]
CC(=O)c1ccc2c(c1)N(CCCN(C)C)c1ccccc1S2	u	-15%[17.8 µM]
OC(CCN1CCCCC1)(c1ccccc1)C1CC2C=CC1C2 (configuration not stated)	10µM*	22µM*!

Source: PubChem
